Vaccinia Venus: vaccinia inhibition (Venus reporter); Vaccinia virus Venus reporter expression, fluorescence; AID 720580; Potency, µM (titrated, usually from 36.5 µM), for inactives: at the top dose activity change, negative = inhibition, hits mostly inhibitors; actives 0.46% (n = 330,000); calls by dose curve; tested in A549 cells; note: nearly all actives have a fitted effect of over 30% in size
Pf growth 96h: P. falciparum growth inhibition at 96 hours; Potency, µM (top dose mostly 28.7 µM), for the others: at the highest dose activity change, negative = inhibition, most hits filed as inhibitors; actives 6.9% (n = 320,000); P. falciparum luciferase reporter growth, 96 h
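Infected RBCs, 2% Hct / 0.05% parasitemia final; luciferase-reporter P. falciparum; cpd 96 h, 37 C, 5% CO2; luciferase detection reagent; luminescence.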
VACV mCherry inh: vaccinia inhibition (mCherry reporter) | Vaccinia virus mCherry reporter infection, fluorescence | Potency, µM (top dose mostly 36.5 µM), inactives show at the top dose activity change, negative = inhibition, hits mostly inhibitors | actives 0.63% (n = 310,000) | AID 720579; calls by dose curve; tested in A549 cells; note: nearly all actives have a fitted effect of over 35% in size
AMA1 RON2 block: disrupts binding of P. falciparum AMA1 to RON2. AlphaScreen AMA1-biotinylated RON2 peptide binding. Potency, µM (series often up to 58.2 µM), inactives show at the highest dose activity change, negative = inhibition, usual class: inhibitors. actives 0.2% (n = 360,000). AID 720542;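 note: 0% = vehicle wells and -100% = peptide control; nearly all actives have a fitted effect of over 45% in size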
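AMA1 (3D7) with his tag at 25 nM final met compounds first, then biotinylated RON2 peptide at 25 nM; detection used donor plus acceptor beads, 10 µg/mL apiece, read by AlphaScreen after 30 min at room temperature.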
Pf growth 48h: inhibits P. falciparum growth in the first generation, 48 h | Potency, µM (highest dose often 28.7 µM), inactives show at the top dose activity change, negative = inhibition, most hits filed as inhibitors | P. falciparum luciferase growth in erythrocytes, 48 h | actives 5.9% (n = 310,000) | AID 504832
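Parasite viability was followed by luminescence of a genomically integrated firefly luciferase. Cultures held 0.1% parasitemia at 2% hematocrit (final), incubated under 5% CO2 at 37 C.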
Starred values were filed as active, the others as inactive; i = inactive; ? = inconclusive; nt = not tested or not shown; [ ] = remark or other dose. Hits are enriched below; roughly 8.7% of the tested compounds scored in any of these assays. Unless noted, calls come from the whole dose curve; as a rule, active = well fitted curve in the direction sought with a large enough effect; inconclusive = small, poorly fitted or top-dose-only effect, or another doubt; inactive = no such curve, though single readings can be large; an effect the other way counts as inactive or inconclusive. Unless noted, % is set by controls: 0 for no effect and ±100 for the full control effect; potency is the fitted concentration of half-maximal effect.

SMILES	Vaccinia Venus	Pf growth 96h	VACV mCherry inh	AMA1 RON2 block	Pf growth 48h
O=C(Nc1ccc(Cl)cc1)OCCn1nnnc1C(c1ccccc1Cl)N1CCOCC1 (centres undefined)	nt	?	nt	-3%	15µM*
CCOc1ccccc1NC(=O)c1cn(C2CCCC2)c(=O)c2c1c1ccccc1n2C	-10%[7.34 µM]	nt	-12%[7.34 µM]	nt	nt
COc1ccc(S(=O)(=O)n2ccc(C)n2)cc1C	-11%	nt	-15%	10%	7%
Cn1cnc(S(=O)(=O)N2CCCC(C(=O)NCc3ccccc3)C2)c1 (centres undefined)	-3%	nt	-7%	nt	nt
COc1ccc(C(CC(=O)Nc2cc(OC)c(OC)c(OC)c2)N2Cc3ccccc3C2=O)cc1 (centres undefined)	-12%	nt	-14%	nt	nt
NC(=S)N/N=C1\CC(c2ccc3c(c2)OCCO3)Oc2ccc(F)cc21 (centres undefined)	?	12µM*	11µM*	72%	?
COc1ccc(CN2CCCC(n3cc(C(=O)NC4CCCC4)nn3)C2)c2ccccc12 (centres undefined)	-19%	nt	i	nt	nt
Fc1ccc(COc2ccc(Br)cc2CNCc2ccncc2)cc1	nt	?	nt	-5%	8.3µM*
CCOCCCNCc1cc(Br)ccc1OCc1ccccc1	-1%	?	-10%	13%	10µM*
COc1ccccc1C(=O)Nc1ccnn1C1CCN(C)CC1	nt	21%	nt	-6%	10%
CCC1CN(C(=O)Nc2ccc(C)c(F)c2)c2ccccc2S1 (centres undefined)	6%	nt	-6%	nt	nt
O=C(NCc1ccco1)c1sc2cc(Cl)ccc2c1Cl	-17%	i	-7%	4%	18%
COc1ccc(C(O)(CC(C)C)C(CN2CCOCC2)c2ccccc2)cc1 (centres undefined)	?	?	-14%	-3%	12µM*
COc1nn(-c2ccccc2)c(=O)c(Cl)c1Cl	28µM*	?	?	-19%	-35%
COc1ccc(OC)c(CNn2c(-c3cccc(C)c3)nc3ccccc3c2=O)c1	-11%	8.3µM*	-2%	-8%	nt
O=[N+]([O-])c1cccc(C2NCC(c3ccccc3Cl)c3c2[nH]c2ccccc32)c1 (centres undefined)	-18%	13µM*	-6%	?	-7%
Cc1cccc(NC(=O)Cn2c(=O)n(CCC(=O)N3CCc4ccccc4C3)c(=O)c3ccccc32)c1	-9%	nt	-1%	nt	nt
COc1cc(OC)cc(-n2nnc(-c3nc(-c4ccccc4Cl)no3)c2N)c1	-2%	nt	-10%	nt	nt
CCN(C(=O)CN1C(=O)NC(c2ccccc2)(c2ccc(C)c(C)c2)C1=O)C1CCCCC1 (centres undefined)	nt	3.3µM*	nt	-7%	6.6µM*
Cc1c(Cl)cccc1N/C(SCC(=O)N1CCCCCC1)=C(/C#N)c1nc2ccccc2s1	-12%	1.5µM*	i	8%	2.1µM*
Cc1nc(SCC(=O)c2ccc(F)cc2)c([N+](=O)[O-])[nH]1	-3%	1.9µM*	nt	-4%	5%
O=C(Nc1ccc(S(=O)(=O)N2CCCC2)cc1)Nc1ccc(F)cc1F	nt	nt	nt	0%	nt
Cc1ccc2c(c1)N(S(=O)(=O)c1ccc(F)cc1)C(C(C)(C)C)CO2 (centres undefined)	nt	0%	nt	-7%	13µM*
CC(C)OCCCn1c(-c2ccco2)nc2nc3ccccc3nc21	nt	3.3µM*	nt	6%	?
CC1CC(C)CN(S(=O)(=O)c2ccc(C(=O)Nc3nnc(-c4cccs4)o3)cc2)C1 (centres undefined)	-23%	1%	-30%	175%	?
SMILES	Vaccinia Venus	Pf growth 96h	VACV mCherry inh	AMA1 RON2 block	Pf growth 48h
O=C(CSc1nc2ccccc2c(=O)n1CCCN1CCOCC1)Nc1cccc(S(=O)(=O)N2CCCCCC2)c1	?	0.52µM*	?	-28%	0.52µM*
Cc1cc(NC(=O)CSc2nc3c(c(=O)n2Cc2ccccc2)SC(C)C3)no1 (centres undefined)	-4%	1.5µM*	-3%	-1%	1.9µM*
Cc1ccc(C)c(NC(=O)CCN2CCc3ccccc3C2)c1	-9%	0%	-14%	-9%	13µM*
CC(C)c1c(C(=O)N(C)C2CCN(C)CC2)cnn1-c1nccc(-c2ccco2)n1	-9%	nt	i	nt	nt
COc1cccc(CN2CCc3nnc(CCc4ccccc4)n3CC2)c1OC	3%	nt	-5%	nt	nt
CC(=O)OCCCN(C)CC/C=C1/c2ccccc2CSc2ccccc21	-24%	nt	-7%	-25%	nt
CCOC(=O)N1CCN(C(=O)c2oc3ccc(S(=O)(=O)N4CCCCC4)cc3c2C)CC1	nt	nt	nt	-13%	?
Cc1nc2c(c(C)nn2C(C)(C)C)c(C)c1CCC(=O)Nc1ccc(Br)cc1Br	-3%	nt	-17%	nt	nt
CCOc1ccc(CCNC(=O)COC(=O)c2cc(S(=O)(=O)N3CCOCC3)ccc2F)cc1OCC	1%	13µM*	i	8%	?

Screens deposited in PubChem BioAssay by National Center for Advancing Translational Sciences (NCATS).
